Screening results (PubChem)
Compounds with a hit are over-represented: about 3% of the library has one in this group of screens.
TbPYK inhibitor = qHTS of Trypanosoma Brucei Inhibitors; AID 624173, 2012; Potency, µM (highest dose often 76.8 µM), for inactives: at the highest dose activity, negative = inhibition, usual class: inhibitors; actives 0.12% (n = 410,000); pyruvate kinase (Trypanosoma brucei), Q57TT1; TbPYK enzyme, Kinase-Glo Plus ATP luminescence, 45 min; further: nearly all actives have a fitted effect of over 50% in size
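Glycolytic pyruvate kinase of T. brucei was incubated with substrate, test compound and 130 uM ADP for 45 minutes at room temperature. Luminescent Kinase-Glo Plus signal was measured after 10 minutes.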
RE007 growth inh = qHTS Assay for Inhibitors of the HIV-1 protein Vpr; S. pombe RE007 Vpr strain, BacTiter-Glo ATP luminescence, 24 h; Potency, µM (titrated, usually from 92.2 µM), for the others: at the top dose activity change, negative = less growth, hits mostly inhibitors; actives 0.21% (n = 360,000); active means well fitted falling curve with a large enough effect; inconclusive means small, poorly fitted or top-dose-only effect; inactive means no such curve, though single readings can be large or run the other way; further: nearly all actives have a fitted effect of over 50% in size
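Fission yeast RE007 carrying one integrated HIV-1 vpr copy, seeded at OD 0.01 in PMG+AL medium with 23 nL pinned compound. Grown 24 h at 30 degrees; viability read by BacTiter-Glo luminescence after 5 min.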
LmPK inhibitor = qHTS Assay for Inhibitors of Leishmania Mexicana Pyruvate Kinase (LmPK) | purified LmPK, Kinase-Glo ATP luminescence, 1 h | Potency, µM (series often up to 57.5 µM), for the others: at the highest dose activity change, negative = inhibition, most hits filed as inhibitors | actives 0.37% (n = 290,000)
Target sequence (Q27686 whole entry, looked up): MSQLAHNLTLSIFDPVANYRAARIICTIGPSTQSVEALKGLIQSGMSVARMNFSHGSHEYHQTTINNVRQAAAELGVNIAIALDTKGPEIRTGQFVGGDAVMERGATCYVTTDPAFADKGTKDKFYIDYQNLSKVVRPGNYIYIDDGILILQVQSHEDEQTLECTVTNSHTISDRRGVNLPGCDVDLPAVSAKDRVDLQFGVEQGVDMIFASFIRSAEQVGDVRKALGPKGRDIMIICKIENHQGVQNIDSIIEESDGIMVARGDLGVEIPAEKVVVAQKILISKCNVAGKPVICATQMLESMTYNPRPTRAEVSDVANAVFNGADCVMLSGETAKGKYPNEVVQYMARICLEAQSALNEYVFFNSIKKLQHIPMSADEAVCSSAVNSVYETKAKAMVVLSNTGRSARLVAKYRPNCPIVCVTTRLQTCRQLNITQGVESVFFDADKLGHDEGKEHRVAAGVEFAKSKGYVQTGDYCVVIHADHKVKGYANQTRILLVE
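In 50 mM imidazole pH 7.2 with 7 mM MgCl2, LmPK (0.1 nM) turned over PEP (0.5 mM) and ADP (0.1 mM) for 1 h at room temperature. Luciferase read-out of ATP.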
Sm TGR block = qHTS Assay for the Inhibitors of Schistosoma Mansoni Peroxiredoxins; Schistosoma mansoni thioredoxin glutathione reductase (TGR), Q962Y6; purified TGR, DTNB reduction, TNB absorbance 405 nm; actives 3% (n = 360,000); Potency, µM (titrated, usually from 114 µM), without a hit: top-dose activity change, negative = inhibition, actives largely listed as inhibitors; further: nearly all actives have a fitted effect of over 60% in size
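First, TGR (20 nM dispensed) and NADPH were mixed with compound. Second, a 15 min room-temperature incubation followed. Third, further NADPH and then DTNB were added to start the reaction. Finally, TNB absorbance was monitored kinetically.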
Numbers without * were called inactive; ? = inconclusive; . = no result shown; [ ] = remark or other dose. Unless noted, the call rests on the fitted dose curve; in most records, active means well fitted curve in the direction sought with a large enough effect; inconclusive means small, poorly fitted or top-dose-only effect, or another doubt; inactive means no such curve, though single readings can be large; an effect the other way counts as inactive or inconclusive. On the % scale 0 is the no-effect control and ±100 the full control effect; potency means the concentration at half of the fitted maximal effect.

SMILES | TbPYK inhibitor | RE007 growth inh | LmPK inhibitor | Sm TGR block
N#CCCCN1C(=O)C(O)(CC(=O)c2ccc3c(c2)OCCO3)c2ccccc21 (configuration not stated) | -6% | 17% | -3% | 2%
O=C(O)c1ccc(-c2nnc(-c3ccccc3)o2)cc1 | -26% | -18% | 13µM* | 0%
Cc1c(NC(C)c2ccccc2O)c(=O)n(-c2ccccc2)n1C (configuration not stated) | 5% | -10% | 3% | 40µM*
O=C(c1nc2ccc(Cl)cn2c1CNCCn1ccnc1)N1CCCCCCC1 | 2% | -1% | 2% | -36%
COc1ccccc1N1CCN(Cc2ccc(O)c3ncccc23)CC1 | -3% | ? | -6% | 50µM*
COc1ccc(OC)c(Nc2nc(N)nc(CSc3nnc(N)s3)n2)c1 | -4% | 11% | 4% | 8%
CCc1ccc(-c2nc(CS(=O)CC(=O)NCc3ccccc3)c(C)o2)cc1 (configuration not stated) | -5% | 15% | -4% | 8.9µM*
O=C(Cn1nc(Cl)nc1Cl)c1ccc2c(c1)OCCO2 | -2% | ? | -2% | 20µM*
Cc1oc(-c2ccc(Cl)cc2)nc1CS(=O)CC(=O)NCc1ccccc1 (configuration not stated) | 3% | -2% | 12% | 0%
COC(=O)C1CCN(S(=O)(=O)c2cc3c4c(c2)CC(=O)N4CCC3)CC1 | 0% | . | . | 10%
C/C(=N\NC(=O)c1n[nH]c2c1CCC2)c1cccs1 | -5% | 3% | 11µM* | 5%
C=CC1=C2C=C(C3CC3)N(c3ccc(OC)cc3)C=C2C(=O)C(C)(OC(=O)c2ccco2)C1=O (configuration not stated) | . | . | 7%[11.5 µM] | .
Cc1c(C)n(Cc2ccccc2)c2ncnc(N)c12 | 8% | -5% | -2% | 0%
O=C(CC1NCCC[C@H]1O)Cn1cnc2cc(Br)c(Cl)cc2c1=O (some centres not stated) | 3% | . | . | .
CCC(=O)N1CCc2cc(S(=O)(=O)CCC(=O)Nc3ccc(Cl)c(C(F)(F)F)c3)ccc21 | -7% | . | . | -3%
Cc1cccc(C(=O)NC2CCN(C(=O)Nc3ccccc3C)CC2)c1 | 5% | 10% | 5% | 14%
Cc1noc(C)c1C(=O)N1CCC2(CC1)CN(c1ccccn1)C2 | 0% | . | . | .
CCN(CC)S(=O)(=O)c1ccc(NC2c3ccccc3C(=O)N2Cc2ccco2)cc1 (configuration not stated) | -22% | 3% | 3% | 22µM*
COc1cc(OC)c(NC(=O)c2cn(C3CCCC3)c(=O)c3c2c2ccccc2n3C)cc1Cl | -4% | . | . | 6%
COc1cccc(Nc2nc(N)nc(CCl)n2)c1 | -7% | 3% | -6% | 20µM*
CC(C)N(Cc1cn(C)nc1-c1cccc(Cl)c1)Cc1nccn1C | 0% | -3% | 2% | -11%
Cc1nc2ccc(S(=O)(=O)NCC(=O)N3CCc4ccccc43)cc2s1 | 2% | 9% | -1% | 56µM*
COc1ccc(-c2nc(CNS(=O)(=O)c3cccc(F)c3)cs2)cc1 | -5% | . | . | -7%
COc1cc(-c2nc3ccccn3c2/N=C/c2ccccc2)ccc1O | 0% | -1% | 0% | -10%
CCc1ccc(NC(=O)Nc2ccccc2OCc2cc(=O)n3ccccc3n2)cc1 | -7% | . | . | 0%
SMILES | TbPYK inhibitor | RE007 growth inh | LmPK inhibitor | Sm TGR block
CCCS(=O)(=O)c1nc(S(=O)(=O)c2ccc(C)cc2)c(N2CC(C)OC(C)C2)s1 (configuration not stated) | -10% | -8% | -3% | 18µM*
Cc1cc(-c2n[nH]c(=S)n2/N=C/c2c[nH]c3ccccc23)n[nH]1 | 2.8µM* | -6% | ? | 21%
CC(C)(C)OC(=O)N[C@@H](Cc1ccccc1)c1nnc(S(=O)(=O)Cc2ccccc2)o1 | . | . | 11% | 0.63µM*
O=C1c2ccccc2NC(c2cccc([N+](=O)[O-])c2)N1O (configuration not stated) | -10% | 8% | -4% | -7%
CSc1oc(-c2ccc(F)cc2)nc1S(=O)(=O)c1ccc(Br)cc1 | 1% | . | . | 8%
CCC1c2ccc(C)n2CCN1C(=O)Nc1ccccc1OC (configuration not stated) | 1% | -13% | 7% | 25µM*
Fc1ccc(C(Nc2ccccn2)c2c[nH]c3ccccc23)cc1 (configuration not stated) | 32% | -24% | -7% | 2.8µM*
Cc1cccc(N/C=C/C(=O)c2cccs2)c1C | -12% | -15% | 16µM* | 6%
Cc1ccc(NCc2n[nH]c(=S)n2-c2cccc(Cl)c2)cc1 | 3.5µM* | -8% | ? | 6%
Cc1cc2nc(-c3ccc(SCC(=O)N4CCN(C(=O)c5ccco5)CC4)nc3)[nH]c2cc1C | -17% | -3% | -26% | 10µM*
CC(=O)O[C@H]1CCC2C3CCC4=CC(=O)CCC4=C3C=C[C@@]21C (some centres not stated) | -12% | -18% | ? | 5µM*
Cc1ccc(/C=C/C(=O)N2CCN(c3ncccn3)CC2)o1 | ? | -2% | -5% | 3.2µM*
CCc1ccc(-c2cc(C)no2)cc1S(=O)(=O)N1CCN(C(=O)c2ccco2)CC1 | -2% | 7% | 6% | 45µM*
COc1cccc(C2/C(=C(/O)c3ccccc3)C(=O)C(=O)N2Cc2ccco2)c1 (configuration not stated) | 0% | -3% | 5% | 50µM*
Cc1nc2cc(Cl)c(Cl)cc2n1CCCO | 1% | -16% | -10% | -8%
COCCCNC(=O)/C(C#N)=C/c1c(N2CCN(c3ccccc3)CC2)nc2c(C)cccn2c1=O | -17% | -18% | 1% | 35µM*
COc1ccc2c3c([nH]c2c1)C(C)NCC3 (configuration not stated) | 2% | -5% | 3% | 11µM*
Cc1cc(C)c2nc(N3CCCC(C(=O)NCc4ccccc4F)C3)sc2c1 (configuration not stated) | 1% | . | . | 5%
CCOc1ccc(N2C(=O)NC(=O)/C(=C/c3cnc(SC)nc3)C2=O)cc1 | ? | -14% | 11% | 8.9µM*
CCCCn1c(CCC(=O)O)ccc1-c1cccs1 | -9% | 1% | 10% | 8.9µM*
O=C(NC1CCCCC1)c1nn2c(C(F)(F)F)cc(-c3ccco3)nc2c1Br | -2% | 9% | -3% | 25µM*
